Laboratory results reported in ChEMBL document CHEMBL3433997, “St. Jude Leishmania screening dataset” (2016).

Each molecule was assayed against Hexose transporter 1 (Plasmodium falciparum) (UniProt O97467) (assay: ST_JUDE_LEISH: Cytotoxicity at 2uM final concentration against transgenic Leishmania Mexicana promastigotes LmPfHT that are glucose transport deficient and complemented with the Plasmodium falciparum hexose transporter. Activity is measured by DNA content using SYBR green in vitro).
Type: functional
With CN(c1ccc(NC(=O)c2ccc(F)cc2)cc1)C1CCN(Cc2cccc(F)c2)C1 (centres undefined) the inhibition was -0.15%. CCC(C)NS(=O)(=O)c1ccc2nc(Nc3ccc(C)cc3)n(C3CCCCC3)c2c1 (centres undefined) gave an inhibition of 4.02%. In the case of O=C(NC(=S)Nc1cc(C(F)(F)F)cc(C(F)(F)F)c1)c1ccc(Cl)cc1, the inhibition is reported as -0.34%. CCOc1ccc2c(=NN=Cc3cccc(F)c3)cc(C)[nH]c2c1 was tested, and the inhibition was 1.08%. Work on CCn1c(-c2cc(C)on2)nc2cnc(Oc3ccc(C(=O)N4CC(=O)N(C)C4C(C)(C)C)cc3)cc21 (centres undefined) yielded an inhibition of 1.92%. With Cc1ccoc1C(=O)Nc1cccc(-c2cccc(-c3nc4cc(C(F)(F)F)ccc4[nH]3)c2)c1 the inhibition was 1.86%. Molecule CN1CCC(Oc2cc(CN3CC[C@H](NC(=O)c4ccc(Cl)c(Cl)c4)C3)ccc2I)C1 (some centres undefined) has an inhibition of 0.84%. Molecule COc1cccc2cc(C(=O)N[C@@H](CC(C)C)C(=O)N[C@H](C=NN(C)C(=O)OC(C)(C)C)Cc3ccccc3)oc12 has an inhibition of 7.62%. Work on COc1cc2nc(N3CCC(CNC(=O)c4ccc(-c5ccc(C(=O)N(C)C)cc5O)cc4)CC3)nc(N)c2cc1OC yielded an inhibition of 1.14%. With Cc1cccc2nc(-c3ccc(-c4ccc(CN5CCCCC5CO)cc4)cc3)[nH]c12 (centres undefined) the inhibition was 31.6%. O=C(NCCCN1CCN(c2cccc(Cl)c2)CC1)c1ccc(-c2nc3cc(Cl)c(Cl)cc3[nH]2)c(F)c1 showed an inhibition of 1.4%. Work on CC(=O)Nc1ccc(C(=O)N2CCN(c3ccnc4cc(Cl)ccc34)CC2)cc1 yielded an inhibition of -0.89%. In the case of O=C(Nc1cccc(-c2ccc(-c3nc4cc(F)ccc4[nH]3)cc2)c1)Nc1ccc(F)c(F)c1F, the inhibition is reported as 4.09%. Work on CC1CCN(CC[C@H]2CCCN2S(=O)(=O)c2cccc(NC(=O)c3ccc(-c4ccc(Cl)cc4)o3)c2)CC1 yielded an inhibition of 1.69%.
